What all share (experiment): NCI-60 one-dose screen, 48 h (100 = growth as untreated, 0 = no growth, -100 = all killed)
Conditions in all cases: 10 µM unless noted

Experiment [1] concerns NCI-H23 lung.
In experiment [2] the test system is NCI-H226 lung.
Experiment [3] relates to NCI-H322M lung.
The test system of experiment [4] is HOP-62 NSCLC.
For experiment [5], the system named is NCI-H460 lung.
The test system of experiment [6] is NCI-H522 lung.
The test system of experiment [7] is 786-0 renal.
Experiment [8] deals with COLO 205 colon.
The subject of experiment [9] is A549/ATCC NSCLC.

The panel holds about 83,000 compounds, 20% with a hit somewhere; the sample as a whole holds those more often.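 Testing used 96-well plates and a 48-hour single-concentration exposure. Example: -40 means 40% of the starting cells died.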 A number with no mark means an inactive call. Active and inactive are the calls of the source. How the source made its calls: active means growth percent below 10; inactive means the rest.

As for `CCN(CC)c1ccc(NC2=C(Cl)C(=O)c3nc(C)ccc3C2=O)cc1`, the growth is -10.3% (active) in [1]; 87.9% in experiment [2]; 109% in experiment [3]; 130% in experiment [4]; 100% in experiment [5]; -44.3% (active) in experiment [6]. For the same molecule, the results for the growth in [7] and in experiment [8] were 60.6% and 101%, respectively.
In the case of `NC(N)=Nc1ccc(Oc2cccc(Nc3ccc(Cl)c(C(F)(F)F)c3)c2)cc1`, the growth is 47.4% in experiment [1]; 53.3% in [2]; 61.9% in [3]; 13.4% in [4]; 2.61% (active) in experiment [5]; 49% in experiment [6]. In addition, the figures for the growth in experiment [9], in [7] and in experiment [8] were 57.4%, 53% and -4.28% (active), respectively.
Consider `O=C(NNc1nc2cc(F)ccc2n2cccc12)c1ccncn1`, for which the growth in [1] is 30%; in [2], 13.2%; in experiment [3], 31.7%; in experiment [4], 20.5%; in [5], 9.08% (active); in experiment [6] it was -6.6% (active). In addition, the figures for the growth in [9], in experiment [7] and in [8] were 14.7%, 11% and 10.3%, respectively.
Take `COc1ccc(-n2c(SCc3nnc(NC(=O)c4ccc(Br)cc4)s3)nc3cc(OC)c(OC)cc3c2=O)cc1`: the growth was 92.5% in [1]; 74% in experiment [2]; 85.5% in experiment [3]; 92.3% in experiment [4]; 93.5% in experiment [5]; 89.2% in experiment [6]. Moreover, the results for the growth in experiment [9], in experiment [7] and in experiment [8] were 102%, 105% and 104%, respectively.
Take `CC(=O)N1N=C(c2cccc(-n3cccc3)c2)CC1c1cccc(F)c1` (centres undefined): the growth in [1] is 82.1%; in [2] it was 94.5%; in experiment [3] it was 90.3%; in [4], 109%; in experiment [5], 107%; in experiment [6], 94.8%. The growth in [7] was 102%; in experiment [8], 104%.
For the molecule `Nc1nc(N)c2c(n1)NC(c1ccc(Cl)cc1)CC(c1ccc(Nc3nc(NCCO)nc(N4CCOCC4)n3)cc1)=N2` (centres undefined), the growth is 85.2% in experiment [1]; 82% in [2]; 95.5% in [3]; 80.2% in [4]; 79.8% in experiment [5]; 65.8% in experiment [6]. Moreover, the growth in experiment [7] was 67.8%; in [8], 72.6%.
With `COc1ccc2[nH]cc(/C=N/Nc3nc4ccccc4s3)c2c1`, the growth was 67.6% in [1]; 75.6% in experiment [2]; 79.2% in experiment [3]; 62.9% in experiment [4]; 32.1% in experiment [5]; 28.5% in experiment [6]. Moreover, the growth in [9] was 52.4%; in experiment [7], 52.9%; in experiment [8], 80.4%.
Consider `CC(C)(O)c1cncc(-c2ccc3ncnc(NCc4ccccc4)c3c2)c1`, for which the growth is 71.1% in [1]; 74.8% in [2]; 102% in [3]; 66% in experiment [4]; 97.6% in [5]; 85% in experiment [9]. In addition, the growth is 76.3% in experiment [7] and 113% in [8].
Turning to `Cc1cccc(/C=C/C(=O)Nc2ncc(Cc3cccc(C)c3)s2)c1`, the growth is 30.4% in experiment [1]; 17.7% in experiment [2]; 39.9% in [3]; 32.1% in [4]; 8.64% (active) in experiment [5]; -43.2% (active) in [6]. Moreover, the growth was 21.3% in experiment [7] and -0.745% (active) in experiment [8].
As for `CNCc1cccc2c1OCCCCCCC(C)(O)CC(C)(C)S(=O)(=O)c1ccc(cc1)-c1cnc(N)c(n1)C(=O)N2` (centres undefined), the growth is 9.01% (active) in [1]; 43.5% in [2]; 46.2% in experiment [3]; 59.2% in experiment [4]; -56.3% (active) in [5]; -66.8% (active) in [6]. Besides, the growth in [7] is -11.9% (active); in [8], -48.2% (active).
With `Cc1cc(C)c(N2C(=O)CC(Nc3ccc(Cl)cc3Cl)C2=O)c(C)c1` (centres undefined), the growth was 104% in experiment [1]; 107% in experiment [2]; 99.8% in [3]; 104% in experiment [4]; 105% in experiment [5]; 93.6% in experiment [6]. Also, the values for the growth in experiment [7] and in [8] were 102% and 124%, respectively.
Turning to `C#CC(=O)N(c1ccc(OC)cc1OC)C(C(=O)NCC(=O)OCC)c1cccs1` (centres undefined), the growth in experiment [1] was -54.7% (active); in experiment [2] it was 93.3%; in experiment [3], 94.4%; in experiment [4], 102%; in [5], 82.2%; in experiment [6], -72.2% (active). The growth was -75.2% (active) in [7] and 35% in experiment [8].
In the case of `CCO/C=N/C1=C(C#N)C(c2ccc(Cl)cc2)c2sc3c(C)cccc3c2O1` (centres undefined), the growth is 25.2% in experiment [1]; 51.1% in [2]; 43.6% in [3]; 41.4% in experiment [4]; 4.89% (active) in [5]; 8.93% (active) in experiment [6]. Moreover, the values for the growth in [7] and in experiment [8] were 29.1% and 4.67% (active), respectively.
With `COCCNc1ccc2ncc(C#Cc3cncc(C(=O)Nc4ccc(CN5CCN(C)CC5)c(C(F)(F)F)c4)c3)n2n1`, the growth in [1] was -49.6% (active); in [2], -45.9% (active); in experiment [3], -23% (active); in experiment [4] it was -48.3% (active); in experiment [5], -82.5% (active); in experiment [6], -76.3% (active). Besides, the growth in experiment [9] is 3.12% (active); in experiment [7], -64.1% (active); in [8], -83.1% (active).
Consider `C=CCn1c(SCC(=O)Nc2ccc(C(=O)/C=C/c3cc(OC)c(OC)c(OC)c3)cc2)nnc1-c1c[nH]c2ccccc12`, for which the growth in experiment [1] is -11% (active); in experiment [2], -4.91% (active); in experiment [3], 53%; in experiment [4], 70.5%; in experiment [5], 3.42% (active); in [6] it was 35.7%. Besides, the growth was 34.7% in experiment [9], 23.1% in experiment [7] and 73.1% in experiment [8].
For the molecule `O=C(CN1CCN(c2cc(=O)n(-c3ccccc3)c3ccccc23)CC1)Nc1ccc(F)cc1`, the growth in experiment [1] was 57.5%; in experiment [2], 63.6%; in [3], 83.6%; in experiment [4] it was 83%; in experiment [5], 71.1%; in experiment [6] it was 66.1%. For the same molecule, the growth in [7] is 81.9%; in experiment [8] it was 85.3%.
In the case of `COC[C@]12CCC(C)(C)C[C@H]1C1=CC[C@@H]3[C@@]4(C)CCCNC(C)(C)[C@@H]4CC[C@@]3(C)[C@]1(C)CC2`, the growth in experiment [1] is -83.9% (active); in experiment [2], -61.5% (active); in [3] it was -50.5% (active); in [4] it was 46.6%; in experiment [5], -69% (active); in experiment [9], 10.1%. In addition, the growth in experiment [7] is -83.1% (active); in experiment [8], -59.6% (active).
For `Cc1nn(-c2ccccc2)c2ncnc(N/N=C/c3cccc(O)c3)c12`, the growth in [1] is 61.3%; in experiment [2], 80.5%; in experiment [3], 73.1%; in experiment [4], 44.3%; in experiment [5], 15.7%; in [6], 25.4%. Besides, the values for the growth in [9], in experiment [7] and in [8] were 57.7%, 66.7% and 57.1%, respectively.
Regarding `COc1cc(-c2nc3sccn3c2-c2ccnc(S(C)(=O)=O)n2)ccc1F`, the growth is 92.4% in experiment [1]; 94.5% in experiment [2]; 89.3% in [3]; 108% in experiment [4]; 100% in [5]; 93.4% in experiment [6]. Moreover, the figures for the growth in experiment [7] and in experiment [8] were 102% and 114%, respectively.

(Values after PubChem BioAssay (NCI).)
